Composite z-score and z-score data for eleven compounds are collected here from PubChem BioAssay.

The subject of test [1] is Plasmodium falciparum Sir2 (PF13_0152, Sir2A). As to the kind of experiment: pfSir2 binders on small-molecule microarrays, primary screen, biochemical, small-molecule microarray, 635 nm fluorescence (AID 1098).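 Further: score merges spot fluorescence intensity with its signal-to-noise ratio.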 As to conditions: small-molecule microarray binding, fluorescence 635 nm; higher = more signal.
Test [2] is described as follows: small-molecule microarray binders of probe aDKK1, primary screen, biochemical, biotinylated probe, 635/667 nm fluorescence (AID 1099).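 Further: score merges 667nm spot fluorescence with signal to noise across triplicate slides; reference of the scale not given here.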 As to conditions: higher = more signal.
Test [3] can be described thus: small-molecule microarray binders of probe aCHRDL2, primary screen, biochemical, biotinylated probe, 635/667 nm fluorescence (AID 1100). Conditions: higher = more signal.
Test [4] in a line: splicing luciferase reporter signal modulators, primary screen, spliceosome inhibition project, cell-based, HEK293, splice +/- reporter (AID 1101).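 Further: HEK293 cells carrying a splicing-competent luciferase reporter gene; test concentration not given here.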 Conditions: luminescence, 24 h, higher = more signal, called active from +8 up or from −8 down.
Test [5] concerns the target Fibroblast growth factor 10 (Homo sapiens) (UniProt O15520). Kind of test: FGF10 binders on small-molecule microarrays, primary screen, biochemical, small-molecule microarray, 635 nm fluorescence (AID 1102). As to conditions: FGF10 binding, fluorescence 635 nm, higher = more signal.
The test system of test [6] is glycogen synthase kinase-3 (GSK3A per assay name; protocol says GSK3B). As to the kind of experiment: GSK3 binders on small-molecule microarrays, primary screen, biochemical, small-molecule microarray, 635 nm fluorescence, GSK3A (AID 1103). Further: the record names both GSK3A and GSK3B. Conditions: small-molecule microarray binding, fluorescence 635 nm; higher = more signal.
The target of test [7] is Epidermal growth factor receptor (Homo sapiens) (UniProt P00533). Kind of test: EGFR binders on small-molecule microarrays, primary screen, biochemical, small-molecule microarray, 635 nm fluorescence (AID 1104).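 Further: score merges 667 nm emission intensity with spot signal to noise over triplicate slides.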 Conditions: EGFR binding, higher = more signal.
Test [8] deals with Follistatin-related protein 3 (Homo sapiens) (UniProt O95633). Kind of test: FSTL3 binders on small-molecule microarrays, primary screen, biochemical, small-molecule microarray, 635 nm fluorescence (AID 1105).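 Further: score merges emission near 667 nm and signal to noise per printed spot across three slides.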 As to conditions: FSTL3 binding, higher = more signal.
For test [9], the target named is Dickkopf-related protein 1 (Homo sapiens) (UniProt O94907). As to the kind of experiment: DKK1 binders on small-molecule microarrays, primary screen, biochemical, small-molecule microarray, 635 nm fluorescence scan (AID 1106).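 Further: score merges emission near 667 nm with signal to noise over three replicate slides.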 As to conditions: DKK1 binding, higher = more signal.
Test [10] relates to Inhibin beta A chain (activin A). As to the kind of experiment: INHBA (activin A) binders on microarrays, primary screen, biochemical, small-molecule microarray, 635 nm fluorescence scan (AID 1107).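 Further: mouse activin A protein probed at 4.33 µg/mL on printed slides; score merges bound-protein fluorescence near 667 nm with spot signal-to-noise.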 Conditions: small-molecule microarray binding, higher = more signal.

Activity calls are given as the source filed them.

Sequence of Follistatin-related protein 3 (Homo sapiens) (O95633 whole entry, looked up): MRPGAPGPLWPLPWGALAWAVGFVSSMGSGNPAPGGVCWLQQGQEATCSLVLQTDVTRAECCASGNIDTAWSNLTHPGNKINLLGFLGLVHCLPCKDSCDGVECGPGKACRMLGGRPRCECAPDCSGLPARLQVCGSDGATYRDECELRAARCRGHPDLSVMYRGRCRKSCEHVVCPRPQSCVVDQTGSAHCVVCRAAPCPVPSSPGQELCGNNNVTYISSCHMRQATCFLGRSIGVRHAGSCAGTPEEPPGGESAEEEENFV
Sequence of Dickkopf-related protein 1 (Homo sapiens) (O94907 whole entry, looked up): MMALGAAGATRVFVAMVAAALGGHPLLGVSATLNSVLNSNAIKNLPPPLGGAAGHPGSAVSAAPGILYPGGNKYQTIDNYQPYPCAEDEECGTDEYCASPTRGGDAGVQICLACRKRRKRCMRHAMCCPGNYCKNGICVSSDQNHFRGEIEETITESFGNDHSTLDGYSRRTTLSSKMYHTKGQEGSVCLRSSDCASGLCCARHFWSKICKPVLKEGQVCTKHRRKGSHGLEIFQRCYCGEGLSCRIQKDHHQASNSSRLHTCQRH
Sequence of Fibroblast growth factor 10 (Homo sapiens) (O15520 whole entry, looked up): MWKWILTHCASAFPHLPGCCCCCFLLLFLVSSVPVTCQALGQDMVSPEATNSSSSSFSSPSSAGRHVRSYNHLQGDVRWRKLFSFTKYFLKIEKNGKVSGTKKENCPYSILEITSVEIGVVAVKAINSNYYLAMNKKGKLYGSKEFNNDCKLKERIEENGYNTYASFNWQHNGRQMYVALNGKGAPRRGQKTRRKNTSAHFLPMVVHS
Sequence of Epidermal growth factor receptor (Homo sapiens) (P00533 whole entry, looked up): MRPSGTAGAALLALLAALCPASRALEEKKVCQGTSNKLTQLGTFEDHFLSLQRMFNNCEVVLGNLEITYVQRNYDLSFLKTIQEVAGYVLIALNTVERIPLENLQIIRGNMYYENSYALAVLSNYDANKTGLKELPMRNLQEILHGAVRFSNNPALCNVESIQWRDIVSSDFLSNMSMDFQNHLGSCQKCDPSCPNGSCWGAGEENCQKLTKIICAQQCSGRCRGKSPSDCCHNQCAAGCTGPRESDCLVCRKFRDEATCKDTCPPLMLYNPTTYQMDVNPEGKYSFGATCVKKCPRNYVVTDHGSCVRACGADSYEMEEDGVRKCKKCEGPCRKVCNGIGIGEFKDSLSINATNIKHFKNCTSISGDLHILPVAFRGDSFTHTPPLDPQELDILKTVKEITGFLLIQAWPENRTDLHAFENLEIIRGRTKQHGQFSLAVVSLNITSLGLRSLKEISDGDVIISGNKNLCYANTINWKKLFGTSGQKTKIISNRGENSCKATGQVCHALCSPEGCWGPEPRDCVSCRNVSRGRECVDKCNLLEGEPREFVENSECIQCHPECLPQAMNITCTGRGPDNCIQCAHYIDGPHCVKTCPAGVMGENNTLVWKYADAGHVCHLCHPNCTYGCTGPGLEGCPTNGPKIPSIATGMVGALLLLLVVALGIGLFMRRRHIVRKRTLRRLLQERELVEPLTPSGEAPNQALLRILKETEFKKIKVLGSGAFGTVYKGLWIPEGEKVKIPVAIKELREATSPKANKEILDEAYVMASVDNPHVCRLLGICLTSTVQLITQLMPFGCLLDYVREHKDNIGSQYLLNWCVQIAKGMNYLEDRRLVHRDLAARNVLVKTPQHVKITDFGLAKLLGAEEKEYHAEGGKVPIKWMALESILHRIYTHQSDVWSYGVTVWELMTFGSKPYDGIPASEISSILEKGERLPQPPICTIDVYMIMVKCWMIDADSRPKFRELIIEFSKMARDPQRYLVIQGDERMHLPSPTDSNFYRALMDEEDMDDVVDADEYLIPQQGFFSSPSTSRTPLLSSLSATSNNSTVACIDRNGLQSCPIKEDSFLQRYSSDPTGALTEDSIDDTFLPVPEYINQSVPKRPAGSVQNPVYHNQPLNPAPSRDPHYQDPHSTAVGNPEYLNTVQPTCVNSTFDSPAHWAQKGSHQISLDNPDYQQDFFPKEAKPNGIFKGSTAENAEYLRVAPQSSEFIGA

Turning to `O=C(O)[C@]1(CCS(=O)(=O)c2ccccc2)N=C(c2ccc(OCCCO)cc2)O[C@@H]1c1ccccc1`, the composite z-score in test [1] was 0.74; in test [2] it was 1.21; in test [3], 1.04; in test [5], 0.216; in test [6], 0.439; in test [7], -0.422. Moreover, the results for the composite z-score in test [8], in [9] and in [10] were -0.564, -0.402 and 0.849, respectively. The z-score in test [4] was 0.149 (inactive).
On to `CC(C)[Si](C#C[Si](C(C)C)(C(C)C)C(C)C)(O[C@H](C)c1cn(Cc2cccc(Cl)c2)nn1)C(C)C`, for which the composite z-score in test [1] is 0.259; in test [2], -0.493; in test [3], -0.578; in test [5] it was 0.539; in test [6], 1.14; in test [7] it was 0.863. The composite z-score in test [8] was 0.433; in test [9], 0.459; in [10], -0.33. Further, the z-score in test [4] is -0.589 (inactive).
For `COc1ccccc1CN1C(=O)c2ccccc2[C@](Cc2ccccc2I)(C(=O)NCCN2CCOCC2)[C@@H]1c1ccc(CO)cc1`, the composite z-score in test [1] is 1.62; in test [2] it was -0.0631; in [3], 0.227; in test [5], 1.02; in test [6] it was 1.31; in test [7] it was 1.05. The results for the composite z-score in [8], in test [9] and in test [10] were 1.46, 0.635 and 0.437, respectively. In addition, the z-score in test [4] is 0.233 (inactive).
In the case of `COc1ccc(CCNC(=O)[C@@H]2c3ccccc3C(=O)N(Cc3ccccc3)[C@H]2c2ccc(CO)cc2)cc1`, the composite z-score is 1.23 in test [1]; -0.0548 in test [2]; 0.693 in test [3]; 0.847 in test [5]; 0.432 in test [6]; -0.25 in [7]. The composite z-score in test [8] was 0.84; in test [9] it was -0.0051; in test [10] it was 0.309. Besides, in test [4], the z-score was -0.575 (inactive).
As to `C[C@H]1ON(c2ccccc2)[C@@H](c2ccccc2)[C@@H]1C(=O)N1C(=O)OC[C@@H]1c1ccccc1`, the composite z-score in test [1] was 0.0672; in test [2], -0.138; in test [3] it was -0.351; in test [5], 0.675; in test [6] it was 0.363; in test [7], 0.356. The composite z-score in test [8] was 0.699; in [9], 0.289; in test [10], 0.631. In addition, in [4], the z-score was 0.216 (inactive).
On to `CC1CC/C=C\[C@H]2OC34C=CCN(Cc5ccccc5)C(=O)[C@H]3N(CCO)C(=O)[C@@H]4C2C(=O)O1` (stereo not given in full), for which the composite z-score in test [1] was 1.59; in [2], -0.0038; in test [3] it was 0.681; in test [5] it was 0.237; in test [6], -0.252; in [7] it was -1.11. The results for the composite z-score in test [8], in test [9] and in test [10] were -1.07, -0.798 and 1.23, respectively. For the same compound, the z-score in test [4] is 0.229 (inactive).
Take `Cc1ccc(S[C@]2(C(=O)NCc3ccccc3)CC(=O)N(C3Cc4ccccc4C3)[C@@H]2c2ccc(CO)cc2I)cc1`: the composite z-score in test [1] was 0.976; in test [2], 0.699; in test [3], 0.995; in test [5], -0.699; in [6], -0.488; in test [7], -0.807. Moreover, the composite z-score in test [8] was -0.645; in test [9] it was -1.13; in test [10], 0.889. Besides, the z-score in [4] was -1.83 (inactive).
For the compound `CCCCC=C[C@@H](NC(=O)CCc1ccccc1)c1ccccc1`, the composite z-score in [1] is 0.956; in test [2], 0.401; in [3], -0.0262; in test [5], 0.919; in [6] it was 0.869; in [7] it was 0.51. In addition, the composite z-score in [8] is 0.188; in test [9], 0.248; in test [10], 0.724. Besides, the z-score in [4] was 11.9 (active).
Turning to `C=CCN1C(=O)[C@@]2(O[C@@H](CCO)[C@H]([Si](C)(C)c3ccc(OC)cc3)[C@H]2C)c2cc(NC(=O)[C@H](C)O)ccc21`, the composite z-score in test [1] is 1.53; in test [2], -0.474; in test [3] it was -0.0061; in test [5], 1.26; in test [6], 1.3; in test [7], -0.242. The composite z-score in test [8] was 0.254; in test [9], 0.147; in test [10] it was -0.156. Further, in [4], the z-score was -2.46 (inactive).
For the compound `O=C1C[C@@](C(=O)NCc2ccccc2)(c2ccc([N+](=O)[O-])cc2)[C@@H](c2ccc(CO)cc2I)N1C1CCCCC1`, the composite z-score in test [1] came out at 0.838; in test [2], 1.78; in [3], 0.652; in test [5] it was 0.7; in test [6], 1.16; in test [7] it was 0.768. Further, the composite z-score in test [8] worked out at 1.33; in test [9], 0.876; in [10] it was 0.654. Moreover, the z-score in test [4] is -0.551 (inactive).
Turning to `O=C(NCc1ccccc1)[C@]1(Cc2ccccc2)N=C(c2ccc(OCCCO)cc2)O[C@@H]1c1ccccc1`, the composite z-score was -0.0602 in test [1]; 0.857 in test [2]; 0.75 in [3]; 0.154 in [5]; 0.789 in test [6]; 0.178 in test [7]. The composite z-score is -0.11 in test [8], -0.565 in [9] and 0.672 in test [10]. In addition, the z-score in test [4] was -0.0706 (inactive).
